Records with an inconclusive call do not appear. The source made the active and inactive calls. Rule for the calls, unless noted: active = hit-call score of the fitted dose curve at least 0.9, where 1 is the maximum; inactive = score below 0.9.
Legend:
[1] = molecular target: Paired box protein Pax-6 (Homo sapiens) (UniProt P26367); test: ATG_Pax6_CIS: Attagene CIS-FACTORIAL HepG2 Assay for human Paired Box 6 (PAX6) (AID 2282956); details: HepG2 CIS-FACTORIAL PAX6 reporter transcription, RNA readout; actives raise or lower the signal
Sequence of Paired box protein Pax-6 (Homo sapiens) (P26367 whole entry, looked up): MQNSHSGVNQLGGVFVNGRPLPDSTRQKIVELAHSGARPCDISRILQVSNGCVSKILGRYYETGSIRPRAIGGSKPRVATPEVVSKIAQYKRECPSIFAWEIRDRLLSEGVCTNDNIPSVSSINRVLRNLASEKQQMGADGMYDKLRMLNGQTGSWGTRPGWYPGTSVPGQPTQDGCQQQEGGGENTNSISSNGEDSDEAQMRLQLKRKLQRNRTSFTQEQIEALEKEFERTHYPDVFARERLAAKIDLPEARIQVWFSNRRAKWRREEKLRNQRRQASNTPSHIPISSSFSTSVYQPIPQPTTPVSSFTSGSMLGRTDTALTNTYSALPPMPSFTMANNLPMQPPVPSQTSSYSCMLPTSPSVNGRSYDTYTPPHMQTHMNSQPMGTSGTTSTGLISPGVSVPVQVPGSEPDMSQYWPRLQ
How it was run: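 Readout: reporter transcript fluorescence after RT-PCR and capillary electrophoresis. Cells: HepG2, transiently transfected with cis-regulated MRTUs. Exposure 24 h. Gain or loss of signal fitted bidirectionally relative to DMSO.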

[2] = ATG_PXRE_CIS: Attagene CIS-FACTORIAL HepG2 Assay for human Pregnane X Receptor Element (PXRE) (AID 2282957); details: HepG2 Attagene CIS-FACTORIAL PXRE reporter, mRNA; actives raise or lower the signal
How it was run: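 Endogenous transcription factor activity in HepG2 was gauged through induction of reporter mRNA driven by a cis-regulating promoter element, sampled 24 h post-treatment. Activity was fitted in both directions against DMSO negative control.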

[3] = ATG_Sox_CIS: Attagene CIS-FACTORIAL HepG2 Assay for human SRY-box transcription factor (SOX) (AID 2282960); details: HepG2 Attagene cis-factorial SOX reporter, mRNA; actives raise or lower the signal
How it was run: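 HepG2 cells transiently transfected with multiple cis-regulated reporter units, then dosed for 24 h. Reporter mRNA quantified by RT-PCR, fluorescent labelling, HpaI digestion and capillary electrophoresis; bidirectional fit versus DMSO.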

[4] = molecular target: Transcription factor Sp1 (Homo sapiens) (UniProt P08047); test: ATG_Sp1_CIS: Attagene CIS-FACTORIAL HepG2 Assay for human Specificity Protein 1 (Sp1) (AID 2282961); details: HepG2 Sp1 cis-reporter transcription, actives raise or lower the signal
Sequence of Transcription factor Sp1 (Homo sapiens) (P08047 whole entry, looked up): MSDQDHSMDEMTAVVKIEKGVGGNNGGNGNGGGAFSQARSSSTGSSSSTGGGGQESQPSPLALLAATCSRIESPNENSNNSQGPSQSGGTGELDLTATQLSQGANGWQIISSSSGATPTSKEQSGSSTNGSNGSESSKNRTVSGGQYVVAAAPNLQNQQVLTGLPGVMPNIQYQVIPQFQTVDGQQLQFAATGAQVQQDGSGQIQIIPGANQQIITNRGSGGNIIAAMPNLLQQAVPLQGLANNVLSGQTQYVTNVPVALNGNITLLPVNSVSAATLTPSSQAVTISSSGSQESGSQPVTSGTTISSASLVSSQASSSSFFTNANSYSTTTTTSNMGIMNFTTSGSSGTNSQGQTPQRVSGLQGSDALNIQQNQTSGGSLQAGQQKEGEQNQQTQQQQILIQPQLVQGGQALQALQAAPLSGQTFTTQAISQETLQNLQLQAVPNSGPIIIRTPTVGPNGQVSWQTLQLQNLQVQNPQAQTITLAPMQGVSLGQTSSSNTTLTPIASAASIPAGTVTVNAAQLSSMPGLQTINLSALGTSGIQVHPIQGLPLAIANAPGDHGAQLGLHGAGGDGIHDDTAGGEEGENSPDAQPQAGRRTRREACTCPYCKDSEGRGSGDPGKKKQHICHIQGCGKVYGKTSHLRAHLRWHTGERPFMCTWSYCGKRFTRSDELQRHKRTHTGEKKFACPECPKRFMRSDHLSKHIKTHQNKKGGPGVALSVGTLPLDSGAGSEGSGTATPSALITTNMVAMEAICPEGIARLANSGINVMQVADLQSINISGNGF
How it was run: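 HepG2 cells transiently transfected with multiplexed cis-regulated reporter constructs, chemical exposure 24 h. Reporter mRNA quantified by RT-PCR with capillary electrophoresis; bidirectional fit relative to DMSO.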

[5] = ATG_SREBP_CIS: Attagene CIS-FACTORIAL HepG2 Assay for human Sterol Regulatory Element Binding (SREBP) (AID 2282962); details: HepG2 Attagene cis-factorial SREBP reporter, mRNA; actives raise or lower the signal
How it was run: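 Readout: fluorescent reporter-transcript peaks resolved by capillary electrophoresis after RT-PCR. Cells were human HepG2 carrying transfected cis-promoter reporter constructs, dosed for 24 h. Gain or loss of signal was fitted against DMSO controls.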

[6] = molecular target: Signal transducer and activator of transcription 3 (Homo sapiens) (UniProt P40763); test: ATG_STAT3_CIS: Attagene CIS-FACTORIAL HepG2 Assay for human Signal Transducer and Activator of Transcription 3 (STAT3) (AID 2282963); details: HepG2, Attagene cis-factorial STAT3 reporter transcription; actives raise or lower the signal
Sequence of Signal transducer and activator of transcription 3 (Homo sapiens) (P40763 whole entry, looked up): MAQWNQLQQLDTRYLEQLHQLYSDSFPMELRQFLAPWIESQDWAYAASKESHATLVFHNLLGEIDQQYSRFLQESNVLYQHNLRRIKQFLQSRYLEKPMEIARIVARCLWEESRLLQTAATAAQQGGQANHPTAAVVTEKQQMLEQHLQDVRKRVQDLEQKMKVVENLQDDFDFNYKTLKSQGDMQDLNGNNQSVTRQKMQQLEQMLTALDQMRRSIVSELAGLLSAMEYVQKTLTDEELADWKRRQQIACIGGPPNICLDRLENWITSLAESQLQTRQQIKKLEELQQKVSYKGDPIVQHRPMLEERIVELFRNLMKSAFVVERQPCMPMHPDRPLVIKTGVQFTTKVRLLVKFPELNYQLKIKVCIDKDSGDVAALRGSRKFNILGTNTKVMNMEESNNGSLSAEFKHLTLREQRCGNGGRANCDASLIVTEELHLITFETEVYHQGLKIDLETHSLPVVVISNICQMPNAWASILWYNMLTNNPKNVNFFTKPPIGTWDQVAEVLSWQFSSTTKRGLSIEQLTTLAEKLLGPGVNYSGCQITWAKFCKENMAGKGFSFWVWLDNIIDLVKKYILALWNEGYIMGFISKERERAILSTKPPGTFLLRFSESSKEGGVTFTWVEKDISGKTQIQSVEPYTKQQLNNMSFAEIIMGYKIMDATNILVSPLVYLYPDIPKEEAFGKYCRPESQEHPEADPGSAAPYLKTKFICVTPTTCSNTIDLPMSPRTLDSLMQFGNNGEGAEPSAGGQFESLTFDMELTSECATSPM
How it was run: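 Cis-factorial format: endogenous transcription factors in HepG2 drive transfected reporter units. After 24 h treatment, reporter RNA was reverse-transcribed, amplified, FAM-labelled and HpaI-digested before CE analysis; activity scored in both directions against DMSO.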

[7] = ATG_TA_CIS: Attagene CIS-FACTORIAL HepG2 Assay for human TA Basal Promoter (AID 2282964); details: HepG2 Attagene CIS-factorial TA basal promoter reporter; actives raise or lower the signal
How it was run: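 Background internal-marker endpoint from a 52-component HepG2 cis-reporter panel. Cells treated 24 h; reporter transcripts quantified via RT-PCR and CE fluorescence against DMSO baseline.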

[8] = ATG_TCF_b_cat_CIS: Attagene CIS-FACTORIAL HepG2 Assay for human T-Cell-Factor with beta-catenin (TCF/b-cat) (AID 2282965); details: HepG2 TCF/beta-catenin cis-reporter transcription, actives raise or lower the signal
How it was run: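 Endogenous transcription factor activity is captured through cis-promoter reporter constructs transiently introduced into human HepG2 liver cells. Induced reporter mRNA is measured after 24 h and fitted bidirectionally relative to DMSO.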

[9] = ATG_TAL_CIS: Attagene CIS-FACTORIAL HepG2 Assay for human TAL Basal Promoter (AID 2282966); details: HepG2 Attagene cis-factorial TAL promoter reporter; actives raise or lower the signal;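 note: background control endpoint measuring basal TAL promoter reporter mRNA not a specific factor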
How it was run: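 Endogenous transcription-factor activity is sensed in HepG2 cells through transfected cis-promoter reporter constructs. After 24 h dosing, reporter transcripts are quantified by RT-PCR and capillary electrophoresis. Gain or loss of signal is fitted relative to DMSO.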

[10] = ATG_TGFb_CIS: Attagene CIS-FACTORIAL HepG2 Assay for human Transforming Growth Factor (TGF) (AID 2282967); details: HepG2 Attagene CIS TGFb reporter, mRNA transcription; actives raise or lower the signal
How it was run: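 Liver HepG2 line, cis-factorial reporter panel, 24 h dosing. Quantitation: RT-PCR products labeled with 6-FAM, cut with HpaI, resolved by capillary electrophoresis; DMSO-referenced bidirectional analysis.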

[11] = ATG_VDRE_CIS: Attagene CIS-FACTORIAL HepG2 Assay for human Vitamin D Receptor Element (VDRE) (AID 2282968); details: HepG2 VDRE cis-reporter transcription, actives raise or lower the signal
How it was run: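 Measures endogenous factor activity through cis-element-driven reporter transcripts in transiently transfected HepG2. Cells are treated 24 h; reporter mRNA is quantified by RT-PCR and capillary electrophoresis; fitting is bidirectional.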

[12] = molecular target: Estrogen receptor (Homo sapiens) (UniProt P03372); test: ATG_ERa_TRANS: Attagene TRANS-FACTORIAL HepG2 Assay for human Estrogen Receptor alpha (ERa) (AID 2282970; active = hit-call score of the fitted dose curve at least 0.9, where 1 is the maximum); details: HepG2 Attagene TRANS ERa GAL4 reporter, mRNA
Sequence of Estrogen receptor (Homo sapiens) (P03372 whole entry, looked up, the tested form may be a part): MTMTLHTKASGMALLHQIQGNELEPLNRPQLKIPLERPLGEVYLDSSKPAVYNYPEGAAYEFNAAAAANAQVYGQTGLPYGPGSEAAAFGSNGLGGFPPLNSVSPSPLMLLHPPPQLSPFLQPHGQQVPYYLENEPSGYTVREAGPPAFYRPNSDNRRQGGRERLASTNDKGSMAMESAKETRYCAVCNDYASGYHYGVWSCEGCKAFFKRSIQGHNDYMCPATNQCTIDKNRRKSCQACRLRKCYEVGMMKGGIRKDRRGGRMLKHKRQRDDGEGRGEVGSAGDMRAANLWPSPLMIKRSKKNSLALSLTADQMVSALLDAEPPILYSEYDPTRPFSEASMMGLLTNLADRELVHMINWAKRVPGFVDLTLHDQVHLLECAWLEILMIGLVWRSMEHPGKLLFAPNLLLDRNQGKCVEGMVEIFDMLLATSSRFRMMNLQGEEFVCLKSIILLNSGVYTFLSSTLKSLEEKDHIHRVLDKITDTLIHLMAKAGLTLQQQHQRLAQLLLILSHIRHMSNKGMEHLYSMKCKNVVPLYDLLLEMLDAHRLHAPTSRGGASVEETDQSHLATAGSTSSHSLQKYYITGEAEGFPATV
How it was run: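 Transfected HepG2 cells carrying GAL4-UAS-driven reporter units were dosed for 24 hours. Total RNA was reverse-transcribed, reporter sequences PCR-amplified, FAM-labelled, HpaI-digested and resolved by capillary electrophoresis. Increases over DMSO control defined activity.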

[13] = molecular target: X-box-binding protein 1 (Homo sapiens) (UniProt P17861); test: ATG_Xbp1_CIS: Attagene CIS-FACTORIAL HepG2 Assay for human X-box Binding Protein 1 (XBP1) (AID 2282972); details: HepG2 XBP1 cis-element reporter, Attagene multiplex; actives raise or lower the signal
Sequence of X-box-binding protein 1 (Homo sapiens) (P17861 whole entry, looked up, the tested form may be a part): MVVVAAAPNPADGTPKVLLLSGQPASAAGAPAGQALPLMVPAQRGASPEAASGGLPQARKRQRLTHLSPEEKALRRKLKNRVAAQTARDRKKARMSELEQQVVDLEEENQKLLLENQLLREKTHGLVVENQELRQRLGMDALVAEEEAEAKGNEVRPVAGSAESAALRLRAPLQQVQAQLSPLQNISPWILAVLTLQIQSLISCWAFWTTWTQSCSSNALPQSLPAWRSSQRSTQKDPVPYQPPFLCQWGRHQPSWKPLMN
How it was run: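 Read-out: fluorescent reporter mRNA fragments resolved by capillary electrophoresis after RT-PCR. Human HepG2 liver cells carried transfected cis-promoter reporter units and were exposed to chemicals for 24 hours. Gain or loss of signal fitted relative to DMSO baseline.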

[14] = ATG_M_19_TRANS: Attagene TRANS-FACTORIAL HepG2 Assay for M19 Transcription Factor (Internal Marker) (AID 2282974; active = hit-call score of the fitted dose curve at least 0.9, where 1 is the maximum); details: HepG2 Attagene TRANS-FACTORIAL M19 internal marker reporter
How it was run: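 HepG2 transiently transfected with GAL4-UAS multiplex reporter constructs, exposed 24 h; reporter RNA quantified by RT-PCR, 6-FAM labeling, HpaI digestion and capillary electrophoresis; internal background marker fitted upward versus DMSO.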

[15] = ATG_RORE_CIS: Attagene CIS-FACTORIAL HepG2 Assay for human RAR-related Orphan Receptor Element (RORE) (AID 2282959); details: HepG2 Attagene cis-factorial RORE reporter, mRNA; actives raise or lower the signal
How it was run: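 HepG2 cells carrying transiently transfected cis-regulated reporter units; RORE-driven reporter mRNA quantified 24 h post-dosing by RT-PCR, 6-FAM primer extension, HpaI digestion and capillary electrophoresis. Bidirectional fit versus DMSO.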

[16] = ATG_GAL4_TRANS: Attagene TRANS-FACTORIAL HepG2 Assay for GAL4 (Internal Marker) (AID 2282976; active = hit-call score of the fitted dose curve at least 0.9, where 1 is the maximum); details: HepG2 Attagene TRANS GAL4 internal marker reporter
How it was run: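 Fluorescence from capillary electrophoresis of labelled RT-PCR products quantifies reporter mRNA induction after 24 h dosing of HepG2 cells carrying transfected GAL4-UAS reporter transcription units. Vehicle DMSO serves as baseline.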

[17] = molecular target: Nuclear receptor subfamily 1 group I member 3 (Homo sapiens) (UniProt Q14994); test: ATG_CAR_TRANS: Attagene TRANS-FACTORIAL HepG2 Assay for human Constitutive Androstane Receptor (CAR) (AID 2282969; active = hit-call score of the fitted dose curve at least 0.9, where 1 is the maximum;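 note: activators raise reporter mRNA above DMSO so AC50 marks induction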); details: HepG2 Attagene TRANS-FACTORIAL CAR reporter
Sequence of Nuclear receptor subfamily 1 group I member 3 (Homo sapiens) (Q14994 whole entry, looked up, the tested form may be a part): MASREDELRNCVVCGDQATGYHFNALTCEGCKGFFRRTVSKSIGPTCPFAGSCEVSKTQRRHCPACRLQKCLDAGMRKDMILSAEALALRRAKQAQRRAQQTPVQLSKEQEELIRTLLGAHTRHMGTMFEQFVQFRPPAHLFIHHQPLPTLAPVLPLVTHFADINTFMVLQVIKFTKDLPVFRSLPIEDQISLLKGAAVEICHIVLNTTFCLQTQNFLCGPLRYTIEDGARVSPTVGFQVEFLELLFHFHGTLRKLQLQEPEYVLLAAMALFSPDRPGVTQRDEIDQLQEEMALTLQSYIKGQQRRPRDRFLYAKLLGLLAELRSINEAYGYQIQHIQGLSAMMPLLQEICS
How it was run: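 Signal is reporter mRNA induction relative to DMSO, measured 24 h after dosing by RT-PCR with fluorescent primer extension and capillary electrophoresis. Human HepG2 liver cells carried transiently transfected chimeric NR-Gal4/GAL4-UAS reporter constructs.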

[18] = molecular target: Steroid hormone receptor ERR1 (Homo sapiens) (UniProt P11474); test: ATG_ERRa_TRANS: Attagene TRANS-FACTORIAL HepG2 Assay for human Estrogen-Related Receptor alpha (ERRa) (AID 2282971; active = hit-call score of the fitted dose curve at least 0.9, where 1 is the maximum); details: HepG2 Attagene TRANS reporter, ERRa transactivation
Sequence of Steroid hormone receptor ERR1 (Homo sapiens) (P11474 whole entry, looked up, the tested form may be a part): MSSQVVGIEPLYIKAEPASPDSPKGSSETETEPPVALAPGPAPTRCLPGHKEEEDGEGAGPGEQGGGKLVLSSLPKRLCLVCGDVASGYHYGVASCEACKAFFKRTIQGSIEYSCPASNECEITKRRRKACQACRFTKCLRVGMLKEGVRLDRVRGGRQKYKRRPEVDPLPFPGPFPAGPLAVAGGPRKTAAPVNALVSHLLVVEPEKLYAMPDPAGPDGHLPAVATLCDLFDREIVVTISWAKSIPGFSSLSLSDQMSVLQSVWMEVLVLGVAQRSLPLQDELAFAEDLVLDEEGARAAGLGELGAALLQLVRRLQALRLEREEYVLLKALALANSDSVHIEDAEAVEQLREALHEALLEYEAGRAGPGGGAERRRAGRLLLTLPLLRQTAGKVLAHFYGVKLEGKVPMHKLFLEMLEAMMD
How it was run: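 HepG2 cells were transiently transfected with multiple GAL4-UAS reporter units, then dosed with compound for 24 h. Total RNA was reverse-transcribed, reporter cDNA PCR-amplified and fluorescently labelled, and fragments resolved by capillary electrophoresis; induction was compared with DMSO.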

[19] = molecular target: Estrogen-related receptor gamma (Homo sapiens) (UniProt P62508); test: ATG_ERRg_TRANS: Attagene TRANS-FACTORIAL HepG2 Assay for human Estrogen-Related Receptor gamma (ERRg) (AID 2282977; active = hit-call score of the fitted dose curve at least 0.9, where 1 is the maximum;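 note: hits increase reporter signal over DMSO so potencies reflect activators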); details: HepG2 Attagene TRANS reporter, ERRg transactivation
Sequence of Estrogen-related receptor gamma (Homo sapiens) (P62508 whole entry, looked up, the tested form may be a part): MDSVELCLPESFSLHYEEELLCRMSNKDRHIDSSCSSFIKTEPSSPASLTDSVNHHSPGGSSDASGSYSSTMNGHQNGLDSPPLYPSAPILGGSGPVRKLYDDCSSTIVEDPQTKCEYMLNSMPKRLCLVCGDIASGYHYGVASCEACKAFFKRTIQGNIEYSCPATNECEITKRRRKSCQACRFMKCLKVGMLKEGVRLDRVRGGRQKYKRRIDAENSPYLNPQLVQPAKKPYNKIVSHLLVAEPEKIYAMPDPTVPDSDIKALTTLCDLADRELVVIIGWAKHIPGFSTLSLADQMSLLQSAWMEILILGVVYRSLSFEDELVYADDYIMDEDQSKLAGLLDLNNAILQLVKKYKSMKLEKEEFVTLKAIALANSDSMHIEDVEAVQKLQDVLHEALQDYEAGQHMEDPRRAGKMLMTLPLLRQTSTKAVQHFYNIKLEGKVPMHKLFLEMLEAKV
How it was run: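 Exogenous NR-Gal4 chimera activity was assessed in HepG2 cells bearing transfected GAL4-UAS reporters. After 24 h dosing, total RNA underwent RT-PCR, fluorescent primer extension and HpaI digestion before capillary electrophoresis, with gain of signal scored against DMSO.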

In the case of `Brc1ccc(Br)c(Br)c1`, the outcome [1] is reported as “inactive”, the outcome [2] is reported as “inactive” and the outcome [3] is reported as “inactive”. The outcome [4] was “inactive”, the outcome [5] was “inactive” and the outcome [6] was “inactive”. The outcome [7] was “inactive”, the outcome [8] was “inactive” and the outcome [9] was “inactive”. For the same molecule, the outcome [10] was “inactive”, the outcome [11] was “inactive” and the outcome [12] was “inactive”. For the same molecule, the outcome [13] was “inactive” and the outcome [14] was “inactive”.

For `CN(c1nccc(=O)[nH]1)C1CCN(c2nc3ccccc3n2Cc2ccc(F)cc2)CC1`, the outcome [1] was “inactive”, the AC50 [2] was 6.61 µM (active) and the outcome [15] was “inactive”. For the same molecule, the outcome [3] was “inactive”, the outcome [5] was “inactive” and the outcome [6] was “inactive”. The outcome [7] was “inactive”, the outcome [8] was “inactive” and the outcome [9] was “inactive”. For the same molecule, the outcome [10] was “inactive”, the AC50 [11] was 9.35 µM (active) and the outcome [12] was “inactive”. The outcome [13] was “inactive” and the outcome [16] was “inactive”.

With `Oc1c(Cl)cc(Cl)c(Cl)c1Cc1c(O)c(Cl)cc(Cl)c1Cl` the AC50 [1] was 11.1 µM (active), the AC50 [2] was 0.802 µM (active) and the outcome [3] was “inactive”. For the same molecule, the outcome [4] was “inactive”, the outcome [5] was “inactive” and the outcome [6] was “inactive”. For the same molecule, the outcome [7] was “inactive”, the outcome [9] was “inactive” and the outcome [10] was “inactive”. For the same molecule, the AC50 [11] was 1.97 µM (active), the outcome [17] was “inactive” and the outcome [18] was “inactive”. The outcome [13] was “inactive”, the outcome [14] was “inactive” and the outcome [19] was “inactive”.

With `OCCOCCN1CCN(C2=Nc3ccccc3Sc3ccccc32)CC1` the outcome [1] was “inactive”, the AC50 [2] was 7.41 µM (active) and the outcome [15] was “inactive”. For the same molecule, the outcome [3] was “inactive”, the outcome [4] was “inactive” and the outcome [6] was “inactive”. The outcome [7] was “inactive”, the outcome [8] was “inactive” and the outcome [9] was “inactive”. For the same molecule, the outcome [10] was “inactive”, the AC50 [11] was 19.5 µM (active) and the outcome [13] was “inactive”. The outcome [16] was “inactive”.

Source: PubChem BioAssay (EPA / NIEHS)
